Source: PubChem BioAssay AID1159580 (chemical genetic matrix, 2015)
Values joined by “and” are separate entries in the source; they are usually repeats but may differ in a detail not shown here. Equal values may be shown once. The whole screen tested about 5,500 compounds, of which about 2,000 (36%) were called active. Another 18% or so got no clear call; they are omitted. Rule as the data show it: active = normalized growth mostly below about 0.91 (no sharp cut-off); inconclusive = no clear call, values can overlap the other calls; inactive = mostly above about 0.92. This is one part of the list.

Experiment: chemical genetic growth profiling, strain panel (AID 1159580);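 also: tested at 20 µM; growth read once vehicle control cultures reached saturation at 30 °C; 1 = growth at the plate median or of vehicle wells; lower values mean less growth of the strain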
Conditions: S. cerevisiae deletion strains, growth OD

Measured: normalized growth

CCCCC(=O)O[C@]1(C(=O)CO)[C@@H](C)CC2C3CCC4=CC(=O)C=C[C@]4(C)[C@@]3(F)C(O)C[C@@]21C (stereo partly drawn)
inactive: locus YAL013W, strain DEP1, hits give low values 0.968 | locus YAL021C, strain ccr4, hits give low values 0.982 | locus YAL026C, strain drs2, hits give low values 1.01 | locus YAL030W, strain snc1, hits give low values 0.981 | locus YBL061C, strain skt5, hits give low values 0.978 | locus YBR009C, strain hhf1, hits give low values 0.99 | locus YBR021W, strain FUR4, hits give low values 0.986 | locus YBR023C, strain chs3, hits give low values 0.98 | locus YBR171W, strain sec66, hits give low values 0.941 | locus YBR229C, strain ROT2, hits give low values 0.99 | locus YBR231C, strain swc5, hits give low values 0.948 | locus YBR279W, strain paf1, hits give low values 0.991 | locus YCL011C, strain gbp2, hits give low values 0.99 | locus YCL016C, strain dcc1, hits give low values 1.01 | locus YCL029C, strain bik1, hits give low values 0.981 | locus YCL069W, strain vba3, hits give low values 0.989 | locus YCR088W, strain abp1, hits give low values 0.997 | locus YDL005C, strain med2, hits give low values 0.972 | locus YDL035C, strain GPR1, hits give low values 1.03 | locus YDL040C, strain nat1, hits give low values 0.975 | locus YDL074C, strain BRE1, hits give low values 0.979 | locus YDL101C, strain DUN1, hits give low values 0.961 | locus YDL134C, strain PPH21, hits give low values 1 | locus YDL185W, strain tfp1, hits give low values 0.97 | locus YDL192W, strain arf1, hits give low values 0.978 | locus YDR001C, strain nth1, hits give low values 0.986 | locus YDR069C, strain doa4, hits give low values 0.968 | locus YDR101C, strain arx1, hits give low values 0.998 | locus YDR137W, strain rgp1, hits give low values 0.979 | locus YDR159W, strain sac3, hits give low values 0.974 | locus YDR162C, strain NBP2, hits give low values 1.01 | locus YDR195W, strain ref2 0.963 | locus YDR297W, strain sur2, hits give low values 0.975 | locus YDR318W, strain mcm21, hits give low values 0.996 | locus YDR334W, strain swr1, hits give low values 0.988 | locus YDR335W, strain msn5, hits give low values 0.977 | locus YDR388W, hits give low values 0.982 | locus YDR392W, strain spt3, hits give low values 1.07 | locus YDR502C, strain sam2, hits give low values 0.988 | locus YEL003W, strain gim4, hits give low values 0.987 | locus YEL037C, strain rad23, hits give low values 0.991 | locus YEL061C, strain CIN8 (second series), hits give low values 0.991 | locus YEL061C, strain CIN8, hits give low values 0.995 | locus YER015W, strain faa2, hits give low values 0.979 | locus YER016W, strain bim1, hits give low values 1.02 | locus YER110C, hits give low values 0.982 | locus YER111C, strain swi4, hits give low values 0.968 | locus YER155C, strain BEM2 (second series), hits give low values 0.981 | locus YER155C, strain BEM2, hits give low values 1.01 | locus YER167W, strain BCK2, hits give low values 1.01 | locus YFR010W, strain ubp6, hits give low values 0.95 | locus YGL078C, strain dbp3, hits give low values 0.99 | locus YGL086W, strain mad1, hits give low values 0.982 | locus YGL167C, strain pmr1, hits give low values 0.959 | locus YGL173C, strain kem1, hits give low values 0.96 | locus YGL227W, strain vid30, hits give low values 0.97 | locus YGL240W, strain doc1, hits give low values 0.945 | locus YGL248W, strain PDE1, hits give low values 0.962 | locus YGL253W, strain hxk2, hits give low values 0.985 | locus YGR078C, strain PAC10, hits give low values 0.969 | locus YGR135W, strain pre9, hits give low values 0.977 | locus YGR252W, strain gcn5, hits give low values 1.02 | locus YHR013C, strain ard1, hits give low values 0.996 | locus YHR027C, strain rpn1, hits give low values 0.986 | locus YHR030C, strain SLT2, hits give low values 0.991 and 0.976 | locus YHR079C, strain IRE1 (second series), hits give low values 1 | locus YHR079C, strain IRE1, hits give low values 0.977 | locus YHR094C, strain hxt1, hits give low values 0.983 | locus YHR129C, strain ARP1, hits give low values 0.983 | locus YHR142W, strain chs7, hits give low values 0.943 | locus YHR200W, strain rpn10, hits give low values 0.992 | locus YIL066C, strain RNR3, hits give low values 1.01 | locus YIL073C, strain SPO22, hits give low values 1.01 | locus YIL125W, strain kgd1, hits give low values 0.97 | locus YIR030C, strain dcg1, hits give low values 0.992 | locus YJL092W, strain hpr5, hits give low values 0.976 | locus YJL095W, strain BCK1 (second series), hits give low values 0.982 | locus YJL095W, strain BCK1, hits give low values 0.888 and 0.991 | locus YJL115W, strain asf1, hits give low values 0.965 | locus YJL129C, strain trk1, hits give low values 0.943 | locus YJL134W, strain LCB3, hits give low values 0.994 | locus YJL154C, strain vps35, hits give low values 0.972 | locus YJL164C, strain tpk1, hits give low values 0.988 | locus YJL166W, strain qcr8, hits give low values 0.941 | locus YJL168C, strain set2, hits give low values 0.983 | locus YJL187C, strain SWE1 (second series), hits give low values 0.933 | locus YJR043C, strain POL32, hits give low values 1.03 | locus YJR066W, strain TOR1, hits give low values 0.958
